In assay [1] the target is Cell division control protein 42 homolog (Homo sapiens) (UniProt P60953). As to the kind of experiment: activated mutant Cdc42 GTP-binding inhibitors, dose response, biochemical, multiplex bead flow cytometry, Bodipy-FL-GTP (AID 1333;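 active means fitted half-maximal concentration within the tested dose range, moderate curve steepness, a statistically real signal drop, and little compound fluorescence or tag-binding interference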). On the technique in general: Flow cytometry measures light scatter and fluorescence of single cells or particles in a stream.
Assay [2] shares this target. Description: wildtype Cdc42 GTP-binding inhibitors, dose response, biochemical, multiplex bead flow cytometry, Bodipy-FL-GTP (AID 1334;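 active means fitted half-maximal concentration within the tested range, moderate curve steepness, significant signal drop, and little compound fluorescence or bead-linkage interference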). To be noted: bead-based flow cytometry, Bodipy-FL-GTP binding to GST-Cdc42; at 100 µM (top of the series) unless noted.
Assay [3] concerns the target GTPase HRas (Homo sapiens) (UniProt P01112). Description: inhibitors of GTP binding to wildtype Ras, dose response, biochemical, multiplex bead flow cytometry (AID 1335;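 active means fitted half-maximal concentration within 10 nM to 100 µM, steepness 0.5 to 2, significant signal drop, low assay interference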). The settings on record: bead-based flow cytometry, Bodipy-GTP binding to GST-Ras; at 100 µM (top of the series) unless noted.
Assay [4] concerns Ras-related protein Rab-7a (dog), GTP binding. As to the kind of experiment: Rab7 GTP binding inhibitors, potency, dose response, biochemical, wildtype, multiplex bead flow cytometry (AID 1336; call rule not given here).
Assay [5] addresses Ras-related C3 botulinum toxin substrate 1 (Homo sapiens) (UniProt P63000). As to the kind of experiment: wildtype Rac1 GTP binding inhibitors, dose response, biochemical, multiplex bead flow cytometry (AID 1340). The settings on record: GST-Rac1 beads, Bodipy-FL-GTP binding; at 100 µM (top of the series) unless noted.
The target of assay [6] is GTPase HRas (Homo sapiens) (UniProt P01112). As to the kind of experiment: activated Ras mutant GTP binding inhibitors, dose response, biochemical, multiplex bead flow cytometry (AID 1341;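 active means dose-response curve with midpoint inside the tested range, moderate steepness, significant amplitude and little compound fluorescence or bead-attachment interference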;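 further: GST-tagged constitutively activated Ras mutant immobilized on beads and multiplexed with other GTPases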).

Each structure is given as a SMILES string. For part of these data: Potency and affinity values are given separately. Calls of active or inactive are those of the source.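 How the source made its calls, unless noted: active means dose curve with midpoint inside tested range, moderate steepness, plateau gap beyond fit error, low compound glow and bead-link interference; inactive means the rest.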

The results in this text go back to PubChem BioAssay.

Chain of GTPase HRas (Homo sapiens) (P01112 whole entry, looked up): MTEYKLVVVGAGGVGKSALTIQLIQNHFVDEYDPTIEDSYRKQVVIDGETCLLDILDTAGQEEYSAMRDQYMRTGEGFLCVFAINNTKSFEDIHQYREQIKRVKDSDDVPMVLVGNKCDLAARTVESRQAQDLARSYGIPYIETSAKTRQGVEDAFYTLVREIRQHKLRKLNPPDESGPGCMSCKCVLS
Chain of Cell division control protein 42 homolog (Homo sapiens) (P60953 whole entry, looked up): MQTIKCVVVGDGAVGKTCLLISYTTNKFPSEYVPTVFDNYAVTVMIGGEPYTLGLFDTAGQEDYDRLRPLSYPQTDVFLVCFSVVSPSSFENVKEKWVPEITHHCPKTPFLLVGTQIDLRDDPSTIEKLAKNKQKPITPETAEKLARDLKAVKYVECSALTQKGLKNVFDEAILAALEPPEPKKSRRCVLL

As for `COc1ccc(CNCc2ccc(C(=O)O)s2)cc1`, the compound was classed as inactive in assay [1], in assay [4] and in assay [6]. Further, the fluorescence, percent of control (lower = inhibition) in assay [2] was 64.9%. In assay [3], the GTP binding, percent of control was 89.4%. Besides, in assay [5], the GTP binding signal, raw median fluorescence (lower = inhibition) (MCF (arbitrary fluorescence units)) worked out at 33.5.
`CCOC(=O)c1cnc2c(C#N)cnn2c1N`: the compound was called inactive in assay [1], in assay [4] and in assay [6]. The fluorescence, percent of control (lower = inhibition) in assay [2] stood at 33.6%. Besides, the GTP binding, percent of control in assay [3] worked out at 72.1%. For the same compound, the GTP binding signal, raw median fluorescence (lower = inhibition) (MCF (arbitrary fluorescence units)) in assay [5] was found to be 167.
For the compound `Cc1cc([N+](=O)[O-])ccc1N=Nc1c(N)[nH]n(-c2ccccc2)c1=O`, the outcome in assay [1], in assay [4] and in assay [6] was inactive. In addition, the fluorescence, percent of control (lower = inhibition) in assay [2] was found to be 38.4%. This compound also yielded a GTP binding, percent of control in assay [3] of 85%. The GTP binding signal, raw median fluorescence (lower = inhibition) (MCF (arbitrary fluorescence units)) in assay [5] was 225.
Regarding `O=c1cc(N2CCc3ccccc3C2)[nH]c(=O)n1-c1ccc(Cl)cc1`, the outcome in assay [1], in assay [4] and in assay [6] was inactive. The fluorescence, percent of control (lower = inhibition) in assay [2] came to 43.6%. This compound showed a GTP binding, percent of control in assay [3] of 92.9%. The compound also showed a GTP binding signal, raw median fluorescence (lower = inhibition) (MCF (arbitrary fluorescence units)) in assay [5] of 267.
Take `CC(C)(C)OC(=O)N[C@@H](Cc1ccccc1)c1nnc(S(=O)(=O)Cc2cccc(F)c2)o1`: the call in assay [1], in assay [4] and in assay [6] was inactive. Besides, the fluorescence, percent of control (lower = inhibition) in assay [2] was found to be 33%. In addition, the GTP binding, percent of control in assay [3] was determined as 77%. In assay [5], this compound returned a GTP binding signal, raw median fluorescence (lower = inhibition) (MCF (arbitrary fluorescence units)) of 260.
Consider `CCCCN1C(=O)/C(=C/C=C2\N(C)c3ccccc3C2(C)C)SC1=S`, for which the compound was called inactive in assay [1], in assay [4] and in assay [6]. Further, the fluorescence, percent of control (lower = inhibition) in assay [2] came out at 128%. Also, in assay [3], the GTP binding, percent of control came out at 134%. The compound also had a GTP binding signal, raw median fluorescence (lower = inhibition) (MCF (arbitrary fluorescence units)) in assay [5] of 235.
`CCCc1cc(N2CCN(C(=O)c3ccco3)CC2)n2c(nc3ccccc32)c1C#N`: the result in assay [1], in assay [4] and in assay [6] was inactive. In addition, the fluorescence, percent of control (lower = inhibition) in assay [2] worked out at 34.7%. Further, the GTP binding, percent of control in assay [3] was 79%. The compound also registered a GTP binding signal, raw median fluorescence (lower = inhibition) (MCF (arbitrary fluorescence units)) in assay [5] of 240.
For the compound `Cc1ccc2c(c1)c1nnc(SCC(=O)N3CCCc4ccccc43)nc1n2CC(=O)O`, the call in assay [1], in assay [4] and in assay [6] was inactive. In assay [2], the fluorescence, percent of control (lower = inhibition) was determined as 17.6%. Further, the GTP binding, percent of control in assay [3] was found to be 37.8%. The compound further came in with a GTP binding signal, raw median fluorescence (lower = inhibition) (MCF (arbitrary fluorescence units)) in assay [5] of 96.4.
Regarding `COCCNc1nnnc2c1sc1nc(N3CCOCC3)c3c(c12)CCCC3`, the compound was called inactive in assay [1], in assay [4] and in assay [6]. Besides, the fluorescence, percent of control (lower = inhibition) in assay [2] was determined as 29.6%. Also, in assay [3], the GTP binding, percent of control turned out to be 64.1%. The same compound had a GTP binding signal, raw median fluorescence (lower = inhibition) (MCF (arbitrary fluorescence units)) in assay [5] of 137.
Consider `Cc1ccccc1/C=C1\SC(=S)N(/N=C/c2cc([N+](=O)[O-])ccc2O)C1=O`, for which the compound was called inactive in assay [1], in assay [4] and in assay [6]. In addition, in assay [2], the fluorescence, percent of control (lower = inhibition) was 34.1%. This compound also showed a GTP binding, percent of control in assay [3] of 81.2%. Besides, in assay [5], the GTP binding signal, raw median fluorescence (lower = inhibition) (MCF (arbitrary fluorescence units)) is 228.
Take `COc1ccc2c(C)nc(N/C(N)=N/S(=O)(=O)c3ccc(C)cc3)nc2c1`: the compound was called inactive in assay [1], in assay [4] and in assay [6]. Moreover, the fluorescence, percent of control (lower = inhibition) in assay [2] is 38.9%. Moreover, the GTP binding, percent of control in assay [3] was 87.9%. For the same compound, the GTP binding signal, raw median fluorescence (lower = inhibition) (MCF (arbitrary fluorescence units)) in assay [5] was 272.
Take `O=C(N/N=C/c1ccc([N+](=O)[O-])o1)c1cn(-c2ccccc2)nc1-c1ccc(Cl)cc1`: the result in assay [1], in assay [4] and in assay [6] was inactive. Moreover, the fluorescence, percent of control (lower = inhibition) in assay [2] came to 31.7%. In assay [3], this compound returned a GTP binding, percent of control of 77%. Besides, in assay [5], the GTP binding signal, raw median fluorescence (lower = inhibition) (MCF (arbitrary fluorescence units)) was 207.
For `Cn1nnnc1SCc1ccc(C(=O)Nc2nccs2)cc1`, the result in assay [1], in assay [4] and in assay [6] was inactive. In assay [2], the fluorescence, percent of control (lower = inhibition) was 36.8%. Also, the GTP binding, percent of control in assay [3] was 47.9%. For the same compound, the GTP binding signal, raw median fluorescence (lower = inhibition) (MCF (arbitrary fluorescence units)) in assay [5] came to 126.
As for `COc1cc([N+](=O)[O-])ccc1N=Nc1c(N)[nH]n(-c2ccccc2)c1=O`, the outcome in assay [1], in assay [4] and in assay [6] was inactive. Further, in assay [2], the fluorescence, percent of control (lower = inhibition) was determined as 30.5%. This compound also gave a GTP binding, percent of control in assay [3] of 74.5%. In assay [5], this compound registered a GTP binding signal, raw median fluorescence (lower = inhibition) (MCF (arbitrary fluorescence units)) of 188.
`Cc1ccccc1OCCn1c(C)c(C(=O)O)c2ccccc21`: the outcome in assay [1], in assay [4] and in assay [6] was inactive. Further, the fluorescence, percent of control (lower = inhibition) in assay [2] was 61.5%. Besides, in assay [3], the GTP binding, percent of control is 205%. The GTP binding signal, raw median fluorescence (lower = inhibition) (MCF (arbitrary fluorescence units)) in assay [5] amounted to 64.3.
